The record followed here is PubChem BioAssay (NCI).

Several values for one entry are separate records, joined by “and”; a condition that tells them apart may be missing. Equal entries are not always repeated. The panel holds about 83,000 compounds, 20% with a hit somewhere; the sample as a whole holds those more often.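 Values shown are percent growth following 48 h exposure of cells in 96-well plates to a single concentration of compound; below 10 was considered active.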 Activity calls are given as the source filed them.

The first assay deals with CCRF-CEM leukemia. Description: NCI-60 one-dose screen, 48 h (100 = growth as untreated, 0 = no growth, -100 = all killed). The note with it: 10 µM unless noted.
Consider `Cc1csc(/N=C(N)/N=C(\N)c2cccc(C#N)c2)n1`, for which the growth was 82.7% (inactive).

For the compound `CC[C@]12C=CCN3CC[C@]4(C(=C(C(=O)OC)C1)Nc1cc5c(cc14)[C@@H]1[C@H](O5)[C@@H](O)[C@@]4(CC)CC(C(=O)OC)=C5Nc6cc(O)ccc6[C@@]56CCN1C46)C32` (some centres not stated), the growth was 6.81% (active).

On to `COc1ccc(OC)c(CCn2cncc2-c2c[nH]c3ccc(Cl)cc23)c1`, for which the growth was 49.4% (inactive).

In the case of `Cc1ccc(-c2cc3nc(C(Cl)Cl)nc(-c4ccc(S(=O)(=O)N(C)C)cc4)n3n2)cc1`, the growth is 69.3% (inactive).

With `CC1=C(C)C(=O)C(Nc2cccc(C(=O)OC(C)(C)C)c2)=C(Cl)C1=O`, the growth is 21.9% (inactive).

`COC(=O)c1ccc(NC2=C(Cl)C(=O)C(C)=C(C)C2=O)cc1`: the growth is 9.06% (active).

As to `Cc1nc(/N=C(N)/N=C(\N)c2cccc(Br)c2)sc1C`, the growth was 34% (inactive).

For the compound `COC(=O)c1cccc(NC2=C(Cl)C(=O)c3nc(C)ccc3C2=O)c1`, the growth was 5.63% (active).

Regarding `CN(C)c1ccc(/C=N/Nc2nc(N/N=C/c3ccc(N(C)C)cc3)nc(N3CCCCC3)n2)cc1`, the growth was 25.8% (inactive).

Take `OCC(Nc1ncnc2ccc(-c3cnc4cnccn34)cc12)c1ccccc1` (configuration not stated): the growth was 80.5% (inactive).

As to `COc1ccc(-c2cc(-c3ccc(N4CCOCC4)cc3)n3c(n2)nc2ccccc23)cc1OC`, the growth is 63.7% (inactive).

As for `CCOC(=O)c1c(NC(=O)c2cccc(C(F)(F)F)c2)sc2c1CCC(=O)C2`, the growth was 8.47% (active).

For the compound `CN1CCN(c2ccc(Nc3nc(NCCCNS(=O)(=O)c4ccc(Cl)cc4)c4sccc4n3)cc2)CC1`, the growth was 13% (inactive).

`CCOC(=O)C(=O)Nc1ccc2c(ccn2C(=O)c2cccc(F)c2)c1`: the growth was 2.8% (active).

Consider `CCOc1cccc(/C(N)=N/C(N)=N/c2nc3ccccc3s2)c1`, for which the growth was 55.8% (inactive).

For `CN1CCN(c2ccc(Nc3nc(NCCCNS(=O)(=O)c4ccc(C(F)(F)F)cc4)c4sccc4n3)cc2)CC1`, the growth was 6.25% (active).

In the case of `Cc1ccc2c(n1)C(=O)C(Cl)=C(Nc1cccc(C(F)(F)F)c1)C2=O`, the growth was 4.32% (active).

The test system of another assay is MOLT-4 leukemia. The description is as above. The note with it: 10 µM unless noted.
Regarding `Cc1cc(Br)ccc1-n1cc(C#N)c(N)c1C(=O)c1ccc(Br)cc1`, the growth was 108% (inactive).

As to `CCCCCCN1C=C/C(=C\C(=O)n2ccc3ccccc32)c2ccccc21`, the growth is 62% (inactive).

For the compound `Cc1ccc(CSC2=C(Cl)CN(c3ccc(Cl)cc3)C2=O)cc1`, the growth was 110% (inactive).

For the compound `Clc1ccc(CSc2nnc(-c3ccc(Cl)cc3)n2-c2ccccc2)cc1`, the growth was 92% (inactive).

As to `NS(=O)(=O)c1ccc(CCn2c(-c3ccc(C(=O)O)cc3)nc(-c3ccccc3)c2-c2ccccc2)cc1`, the growth was 108% (inactive).

On to `CC(=C(c1ccc(OCCCN(C)C)cc1)c1ccc(OCCCN(C)C)cc1)c1ccc(Cl)cc1`, for which the growth was 65.3% (inactive).

As to `CC[C@]12CC(C(=O)OC)=C3Nc4ccccc4[C@@]34CCN(C14)[C@@H]1c3cc4c(cc3O[C@@H]1[C@H]2O)NC1=C(C(=O)OC)C[C@@]2(CC)C3N(CC[C@@]143)C[C@H]1O[C@H]12` (some centres not stated), the growth was 14% (inactive).

Consider `Cc1ccc(-c2csc(N/N=C/c3cccs3)n2)cc1`, for which the growth is 86.7% (inactive).

With `CN1CCC[C@]2(C)[C@H]3CC[C@@H]4[C@@H]5[C@H]6OC[C@@]5(CCC6(C)C)CC[C@@]4(C)[C@]3(C)CC[C@H]2C1(C)C`, the growth is 37.7% (inactive).

As to `O=S(=O)(Oc1ccc(-c2cn3ccoc3n2)cc1)c1cccc(C(F)(F)F)c1`, the growth was 103% (inactive).

Turning to `CC(Nc1c(C#N)cnc2ccc(-c3cncc(-c4n[nH]c(=O)o4)c3)cc12)c1ccccc1` (configuration not stated), the growth is 8.04% (active).

Take `C#CCN(C)CCCOc1ccc(NC(=O)CCCCCCCCC(=O)NO)cc1Cl`: the growth is 43.2% (inactive).

`CCCc1cc2cc(-n3nc(CC)c4c3CC(C)(C)CC4=O)cc(NC3CCC(O)CC3)c2c(=O)[nH]1` (configuration not stated): the growth is 15.3% (inactive).

With `O=C(CN1CCN(c2cc(=O)[nH]c3ccc(F)cc23)CC1)N(c1ccccc1)c1ccccc1`, the growth is 99.5% (inactive).

With `CN1CCN(c2ccc(Nc3nc(NCCCNS(=O)(=O)c4cccc(F)c4)c4sccc4n3)cc2)CC1`, the growth is 13.3% (inactive).

For `COc1ccc(C(=NNS(=O)(=O)c2ccc(C)cc2)c2ccccc2)cc1OC`, the growth is 98.3% (inactive).

Turning to `COc1ccc(/C=N/NC(=O)c2c(N)nn(C)c2Nc2ccccc2)cc1Oc1ccccc1`, the growth was 90.4% (inactive).

With `C#C[C@]1(O)CC[C@H]2[C@@H]3CC=C4c5sc(NCc6ccccc6)nc5CC[C@]4(C)[C@H]3CC[C@@]21C`, the growth is -11.7% (active).

Take `Cc1cc(NS(=O)(=O)c2ccc(NC(=O)CSc3nc4ccccc4c(=O)n3-c3ccccc3)cc2)no1`: the growth was 107% (inactive).

Consider `CC(C)NC(=O)c1cc(-c2ccc(NC(=O)Nc3ccc(F)c(C(F)(F)F)c3)cc2)nc2cccnc12`, for which the growth was 117% (inactive).

As to `CCOC(=O)c1cccnc1Nc1ccc(NC(=O)Nc2ccc(Cl)c(C(F)(F)F)c2)cc1`, the growth is 24.9% (inactive).

With `O=C(CSc1nc2ccccc2c(=O)n1-c1ccc(S(=O)(=O)Nc2ccc(Cl)nn2)cc1)Nc1ccc(S(=O)(=O)Nc2ccc(Cl)nn2)cc1`, the growth was 97.6% (inactive).

With `COc1cc(-c2nc(-c3ccccc3)[nH]c2-c2ccnc(NCCCNS(=O)(=O)c3ccc(C(F)(F)F)cc3)n2)ccc1Cl`, the growth was -4.06% (active) and 16.3% (inactive).

For the compound `Cc1csc(/N=C(N)/N=C(\N)c2cccc(C#N)c2)n1`, the growth was 85.6% (inactive).

With `CC[C@]12C=CCN3CC[C@]4(C(=C(C(=O)OC)C1)Nc1cc5c(cc14)[C@@H]1[C@H](O5)[C@@H](O)[C@@]4(CC)CC(C(=O)OC)=C5Nc6cc(O)ccc6[C@@]56CCN1C46)C32` (some centres not stated), the growth is 8.51% (active).

On to `COc1ccc(OC)c(CCn2cncc2-c2c[nH]c3ccc(Cl)cc23)c1`, for which the growth is 25% (inactive).

`Cc1ccc(-c2cc3nc(C(Cl)Cl)nc(-c4ccc(S(=O)(=O)N(C)C)cc4)n3n2)cc1`: the growth was 75.6% (inactive).

With `CC1=C(C)C(=O)C(Nc2cccc(C(=O)OC(C)(C)C)c2)=C(Cl)C1=O`, the growth was 45.3% (inactive).

Consider `COC(=O)c1ccc(NC2=C(Cl)C(=O)C(C)=C(C)C2=O)cc1`, for which the growth is 9.07% (active).

Regarding `Cc1nc(/N=C(N)/N=C(\N)c2cccc(Br)c2)sc1C`, the growth is 39.7% (inactive).

Regarding `COC(=O)c1cccc(NC2=C(Cl)C(=O)c3nc(C)ccc3C2=O)c1`, the growth was 19.7% (inactive).

As for `CN(C)c1ccc(/C=N/Nc2nc(N/N=C/c3ccc(N(C)C)cc3)nc(N3CCCCC3)n2)cc1`, the growth is 12.1% (inactive).

In the case of `OCC(Nc1ncnc2ccc(-c3cnc4cnccn34)cc12)c1ccccc1` (configuration not stated), the growth is 76.1% (inactive).

Turning to `COc1ccc(-c2cc(-c3ccc(N4CCOCC4)cc3)n3c(n2)nc2ccccc23)cc1OC`, the growth was 51.4% (inactive).

For the compound `CCOC(=O)c1c(NC(=O)c2cccc(C(F)(F)F)c2)sc2c1CCC(=O)C2`, the growth is 36.8% (inactive).

As to `CN1CCN(c2ccc(Nc3nc(NCCCNS(=O)(=O)c4ccc(Cl)cc4)c4sccc4n3)cc2)CC1`, the growth was 4.92% (active).

For the compound `CCOC(=O)C(=O)Nc1ccc2c(ccn2C(=O)c2cccc(F)c2)c1`, the growth was 107% (inactive).

Regarding `CCOc1cccc(/C(N)=N/C(N)=N/c2nc3ccccc3s2)c1`, the growth is 62.4% (inactive).

`CN1CCN(c2ccc(Nc3nc(NCCCNS(=O)(=O)c4ccc(C(F)(F)F)cc4)c4sccc4n3)cc2)CC1`: the growth was 0.188% (active).

Turning to `Cc1ccc2c(n1)C(=O)C(Cl)=C(Nc1cccc(C(F)(F)F)c1)C2=O`, the growth was 6.52% (active).
